Activity calls are given as the source filed them. The calls were made as follows: active = hit-call score of the fitted dose curve at least 0.9, where 1 is the maximum; inactive = score below 0.9.
Tests used:
[1] = read-out: Monokine induced gamma interferon (MIG), CXCL9 (gene 4283); assay: BSK_hDFCGF_MIG: BioMAP Diversity Plus: hDFCGF Assay for Monokine induced gamma interferon (MIG) Biomarker Activity (AID 2283063); conditions: primary human foreskin fibroblasts; actives raise or lower the signal
Summary of the method: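 Endpoint derived by bidirectional fitting relative to DMSO; MIG quantified via ELISA in primary human foreskin fibroblasts harvested 24 h after dosing.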

[2] = read-out: Matrix Metallopeptidase 1 (MMP1), MMP1 (gene 4312); assay: BSK_hDFCGF_MMP1: BioMAP Diversity Plus: hDFCGF Assay for Matrix Metallopeptidase 1 (MMP1) Biomarker Activity (AID 2283064); conditions: primary human foreskin fibroblasts; actives raise or lower the signal
Summary of the method: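 MMP1 levels quantified by ELISA 24 h after dosing human dermal fibroblast cultures, with parallel SRB total-protein staining for overt cytotoxicity. Data fitted in both directions against DMSO baseline.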

[3] = read-out: Vascular cell adhesion molecule 1 (VCAM1), VCAM1 (gene 7412); assay: BSK_hDFCGF_VCAM1: BioMAP Diversity Plus: hDFCGF Assay for Vascular cell adhesion molecule 1 (VCAM1) Biomarker Activity (AID 2283065); conditions: primary human foreskin fibroblasts; actives raise or lower the signal;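 as to AC50: VCAM-1 protein level quantified by ELISA after 24 h chemical exposure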
Summary of the method: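 Measured after 24 h chemical treatment of primary human skin fibroblasts, VCAM-1 was detected by ELISA and concentration-response analysed in both directions versus DMSO vehicle.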

[4] = read-out: Plasminogen activator inhibitor-1 (PAI1), SERPINE1 (gene 5054); assay: BSK_hDFCGF_PAI1: BioMAP Diversity Plus: hDFCGF Assay for Plasminogen activator inhibitor-1 (PAI1) Biomarker Activity (AID 2283066); conditions: primary human foreskin fibroblasts; actives raise or lower the signal
Summary of the method: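 PAI-1 levels in human dermal foreskin fibroblasts were quantified by ELISA 24 h after dosing, with gain or loss analysed against DMSO. Overt cytotoxicity was checked by sulforhodamine B total-protein staining in parallel cultures.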

[5] = read-out: Interferon-gamma inducible Protein 10 (IP10), CXCL10 (gene 3627); assay: BSK_KF3CT_IP10: BioMAP Diversity Plus: KF3CT Assay for Interferon-gamma inducible Protein 10 (IP10) Biomarker Activity (AID 2283068); conditions: primary human keratinocytes with fibroblasts; actives raise or lower the signal
Summary of the method: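 Signal is secreted/surface IP-10 by ELISA in a human primary skin co-culture of keratinocytes and foreskin fibroblasts, taken 24 h post-dosing; DMSO served as negative control.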

[6] = BSK_KF3CT_SRB: Viability Assessment in the BioMAP Diversity Plus: KF3CT Assay (AID 2283069); conditions: primary human keratinocytes with fibroblasts;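 also: read 24 h after compound addition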
Summary of the method: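 Cytotoxicity was gauged by SRB staining (0.1% SRB, 10% TCA fixation, 560 nm) of parallel cultures at 24 h. The cells were primary human skin keratinocytes co-cultured with fibroblasts, and activity was fitted in both directions against DMSO.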

[7] = read-out: TIMP metallopeptidase inhibitor 2 (TIMP2), TIMP2 (gene 7077); assay: BSK_KF3CT_TIMP2: BioMAP Diversity Plus: KF3CT Assay for TIMP metallopeptidase inhibitor 2 (TIMP2) Biomarker Activity (AID 2283071); conditions: primary human keratinocytes with fibroblasts; actives raise or lower the signal
Summary of the method: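 TIMP-2 measured by ELISA at 24 h in human keratinocyte/fibroblast primary co-cultures exposed to chemicals. Both increases and decreases were fitted against DMSO. Parallel cultures were stained with SRB for total protein as an overt-cytotoxicity check.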

[8] = read-out: Transforming growth factor beta 1 (TGFb1), TGFB1 (gene 7040); assay: BSK_KF3CT_TGFb1: BioMAP Diversity Plus: KF3CT Assay for Transforming growth factor beta 1 (TGFb1) Biomarker Activity (AID 2283072); conditions: primary human keratinocytes with fibroblasts; actives raise or lower the signal
Summary of the method: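 ELISA quantifies TGF-b1 at 24 h post-dose in a primary human skin co-culture of keratinocytes and fibroblasts, with gain or loss judged against DMSO. Parallel SRB total-protein staining flags overt cytotoxicity.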

[9] = read-out: C-C motif chemokine 2 (Homo sapiens) (UniProt P13500); assay: BSK_KF3CT_MCP1: BioMAP Diversity Plus: KF3CT Assay for Monocyte Chemoattractant Protein 1 (MCP1/CCL2) Biomarker Activity (AID 2283073); conditions: primary human keratinocytes with fibroblasts; actives raise or lower the signal
Summary of the method: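 Biomarker MCP-1 is measured by ELISA in primary human keratinocytes co-cultured with foreskin fibroblasts, 24 h after chemical treatment; DMSO serves as the negative control and activity baseline.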

[10] = read-out: Matrix Metallopeptidase 9 (MMP9), MMP9 (gene 4318); assay: BSK_KF3CT_MMP9: BioMAP Diversity Plus: KF3CT Assay for Matrix Metallopeptidase 9 (MMP9) Biomarker Activity (AID 2283074); conditions: primary human keratinocytes with fibroblasts; actives raise or lower the signal
Summary of the method: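 MMP-9 quantified by ELISA after 24 h chemical treatment of primary human skin keratinocyte/fibroblast co-cultures; gain or loss fitted against DMSO, with parallel SRB staining (0.1% SRB, 560 nm) for overt cytotoxicity.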

[11] = read-out: urokinase plasminogen activator (uPA), PLAU (gene 5328); assay: BSK_KF3CT_uPA: BioMAP Diversity Plus: KF3CT Assay for urokinase plasminogen activator (uPA) Biomarker Activity (AID 2283075); conditions: primary human keratinocytes with fibroblasts; actives raise or lower the signal
Summary of the method: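 ELISA read-out of uPA 24 h after dosing human skin keratinocytes co-cultured with foreskin fibroblasts. Signal change fitted both ways relative to DMSO; sulforhodamine B on parallel cultures marks overt cytotoxicity.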

[12] = read-out: CD40, CD40 (gene 958); assay: BSK_LPS_CD40: BioMAP Diversity Plus: LPS Assay for CD40 Biomarker Activity (AID 2283076); conditions: primary human HUVEC with PBMC; actives raise or lower the signal
Summary of the method: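 Using a multiplexed primary human co-culture (umbilical vein endothelium plus PBMC), CD40 was read by ELISA 24 h after dosing, with cytotoxicity tracked by sulforhodamine B staining of parallel cultures and activity fitted bidirectionally versus DMSO.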

[13] = read-out: E-selectin (Homo sapiens) (UniProt P16581); assay: BSK_LPS_Eselectin: BioMAP Diversity Plus: LPS Assay for Eselectin Biomarker Activity (AID 2283077); conditions: primary human HUVEC with PBMC; actives raise or lower the signal
Summary of the method: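 Dose chemical onto LPS-driven HUVEC/PBMC co-culture; after 24 h, run ELISA for E-selectin; fit up- and down-going responses relative to DMSO control.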

[14] = read-out: Interleukin-8 (IL8), CXCL8 (gene 3576); assay: BSK_LPS_IL8: BioMAP Diversity Plus: LPS Assay for Interleukin-8 (IL8) Biomarker Activity (AID 2283078); conditions: primary human HUVEC with PBMC; actives raise or lower the signal
Summary of the method: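 In this LPS system, chemical-treated human umbilical vein endothelium/PBMC co-cultures were harvested at 24 h for IL-8 ELISA.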

[15] = BSK_LPS_SRB: Viability Assessment in the BioMAP Diversity Plus: LPS Assay (AID 2283079); conditions: primary human HUVEC with PBMC;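 also: total protein by sulforhodamine B absorbance as a cytotoxicity measure; measured one day after compound addition; fitted in both directions against DMSO so loss or gain of signal counts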
Summary of the method: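 Cytotoxicity endpoint in human endothelial–PBMC co-culture: 24 h exposure, then SRB (0.1%) staining, 560 nm read.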

[16] = read-out: Monocyte Chemoattractant Protein-1 (MCP1), CCL2 (gene 6347); assay: BSK_LPS_MCP1: BioMAP Diversity Plus: LPS Assay for Monocyte Chemoattractant Protein-1 (MCP1) Biomarker Activity (AID 2283081); conditions: primary human HUVEC with PBMC; actives raise or lower the signal;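 as to AC50: secreted MCP-1 protein quantified by ELISA in culture supernatant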
Summary of the method: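 Values derive from bidirectional fitting against DMSO of ELISA-measured MCP-1 in a human primary endothelial and mononuclear cell co-culture, 24 h after chemical addition under LPS activation.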

[17] = BSK_LPS_PGE2: BioMAP Diversity Plus: LPS Assay for Prostaglandin E2 (PGE2) Biomarker Activity (AID 2283082); conditions: primary human HUVEC with PBMC; actives raise or lower the signal;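 as to AC50: secreted prostaglandin E2 measured by ELISA in LPS-stimulated co-culture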
Summary of the method: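 PGE2 release measured by ELISA in an LPS-activated co-culture of human umbilical vein endothelial cells and peripheral blood mononuclear cells, read at 24 h post-dosing. DMSO served as baseline for bidirectional curve fitting.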

[18] = read-out: Interleukin-1 alpha (IL1a), IL1A (gene 3552); assay: BSK_KF3CT_IL1a: BioMAP Diversity Plus: KF3CT Assay for Interleukin-1 alpha (IL1a) Biomarker Activity (AID 2283070); conditions: primary human keratinocytes with fibroblasts; actives raise or lower the signal
Summary of the method: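 IL-1a was detected by ELISA 24 h after chemical treatment of a co-culture of human skin keratinocytes and foreskin fibroblasts. Gain or loss of signal was fitted against the DMSO baseline.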

[19] = read-out: Interleukin-1 alpha (IL1a), IL1A (gene 3552); assay: BSK_LPS_IL1a: BioMAP Diversity Plus: LPS Assay for Interleukin-1 alpha (IL1a) Biomarker Activity (AID 2283080); conditions: primary human HUVEC with PBMC; actives raise or lower the signal
Summary of the method: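 Primary human HUVEC and PBMC co-culture stimulated with LPS is dosed and harvested at 24 h. Both increases and decreases in ELISA-measured IL-1a are scored relative to DMSO.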

Measured: AC50

E-selectin (Homo sapiens), sequence (P16581 whole entry, looked up): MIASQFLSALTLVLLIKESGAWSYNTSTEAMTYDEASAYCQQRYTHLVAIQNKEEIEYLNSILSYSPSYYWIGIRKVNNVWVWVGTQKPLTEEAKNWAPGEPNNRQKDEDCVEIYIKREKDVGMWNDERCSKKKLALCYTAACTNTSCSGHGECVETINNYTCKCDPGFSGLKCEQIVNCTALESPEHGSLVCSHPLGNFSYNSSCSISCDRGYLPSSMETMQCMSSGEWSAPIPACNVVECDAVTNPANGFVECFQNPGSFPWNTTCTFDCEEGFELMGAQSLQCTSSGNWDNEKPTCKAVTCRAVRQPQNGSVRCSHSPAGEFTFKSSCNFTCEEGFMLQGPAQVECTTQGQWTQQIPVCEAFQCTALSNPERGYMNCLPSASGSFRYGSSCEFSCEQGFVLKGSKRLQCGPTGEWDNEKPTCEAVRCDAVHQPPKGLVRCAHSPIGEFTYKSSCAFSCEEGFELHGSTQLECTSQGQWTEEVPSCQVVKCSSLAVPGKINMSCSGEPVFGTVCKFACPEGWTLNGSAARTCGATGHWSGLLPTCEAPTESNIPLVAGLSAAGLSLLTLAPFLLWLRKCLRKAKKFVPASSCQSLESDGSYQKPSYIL

O=C(O)c1cccc(N(Cc2cccnc2)c2ccc(OC(F)F)c(OC(F)F)c2)c1
active: [3] 1.27 µM | [4] 1.26 µM | [13] 11 µM | [14] 9.79 µM | [16] 10.7 µM | [17] 12.2 µM
inactive: [1] | [2] | [5] | [6] | [7] | [8] | [9] | [10] | [11] | [12] | [15]

CCCCC(CC)COC(=O)c1ccc(C(=O)OCC(CC)CCCC)cc1 (centres undefined)
inactive: [1] | [2] | [3] | [4] | [5] | [6] | [18] | [7] | [8] | [9] | [10] | [11] | [12] | [13] | [14] | [15] | [16] | [17]

CC(C)(O)c1coc(S(=O)(=O)NC(=O)Nc2c3c(cc4c2CCC4)CCC3)c1
inactive: [1] | [2] | [3] | [4] | [5] | [6] | [18] | [7] | [8] | [9] | [10] | [11] | [12] | [13] | [15] | [16] | [17]
active: [14] 0.148 µM

CC(=O)c1ccc2c(c1)[C@H](NC(=O)c1ccc(F)cc1)[C@@H](O)C(C)(C)O2
inactive: [1] | [2] | [3] | [4] | [5] | [6] | [18] | [7] | [8] | [9] | [10] | [11] | [12] | [13] | [14] | [15] | [16] | [17]

CC(C)=CCCC(C)CCO (centres undefined)
inactive: [1] | [2] | [3] | [4] | [5] | [6] | [7] | [8] | [9] | [10] | [11] | [12] | [13] | [14] | [15] | [19] | [16] | [17]

O=C1CCC(N2C(=O)c3ccccc3C2=O)C(=O)N1 (centres undefined)
inactive: [1] | [2] | [3] | [4] | [5] | [6] | [7] | [8] | [9] | [10] | [11] | [12] | [13] | [14] | [15] | [16] | [17]

Cc1[nH]cnc1C[C@H]1CCc2c(C)c3ccccc3n2C1=O
inactive: [1] | [2] | [3] | [4] | [5] | [6] | [7] | [8] | [9] | [10] | [11] | [13] | [19] | [17]
active: [12] 27.8 µM | [14] 24.3 µM | [15] 26.2 µM | [16] 27 µM

— PubChem BioAssay (EPA / NIEHS)
